We go through six compounds from PubChem BioAssay.

Each structure is given as a SMILES string. Inconclusive results are not listed. Activity calls are given as the source filed them.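 The calls were made as follows, unless noted: active = compounds that lower survival of HCT116 colon cancer cells in the luminescence readout, no numeric limit stated; inactive = the rest.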

The nature of experiment [1]: stimulators of insulin release from INS-1E, primary screen, cell-based, 5 mM glucose, NPC library (AID 1117329;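 active = compound raises insulin release from rat beta cells at 5 mM glucose, no numeric limit stated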). The note with it: rat INS-1E insulin secretion, at 10 µM, stronger effect = higher value.
Experiment [2] is described as follows: growth inhibition of GSK3B-pretreated HCT116 cells – cell-based, CellTiter-Glo, 0.2 to 20 µM (AID 1117336;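 active = compounds lowering colon cancer cell viability after pretreatment blocking the GSK3B kinase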). The conditions noted are these: HCT116 viability after GSK3B inhibitor, at 20 µM, stronger effect = higher value. Background: Cellular ATP, detected with luciferase, serves as a proxy for viable cell number.
The nature of experiment [3]: inhibition of endothelial tube formation, primary screen, imaging, VEGF stimulated, CD31 staining, tube area, NPC library (AID 1117340;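 active = compound that reduces growth-factor-driven endothelial tube area in a mixed cell culture, no cutoff stated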). The conditions noted are these: VEGF-stimulated ADSC/ECFC co-culture, at 10 µM, stronger effect = higher value.
A short description of experiment [4]: glucagon-like peptide 1 release enhancers, primary assay, NCI-H716 cell line, NPC library (AID 1117341;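 active = compound raises GLP1 secretion from the human gut endocrine cells, with no numeric limit stated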). The conditions noted are these: NCI-H716 cells, at 10 µM, stronger effect = higher value.
The nature of experiment [5]: HCT116 colon cancer cell growth inhibition, primary screen, CellTiter-Glo luminescence, NPC library (AID 1117342). The note with it: at 20 µM (top of the series).
Experiment [6] in a line: CellTiter-Glo luminescent readout of SW480 viability loss, NPC library primary (AID 1117343;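 active = compounds that lower viability of the colon cancer cells in the luminescence readout, with no numeric limit stated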). The note with it: CellTiter-Glo luminescence; at 20 µM (top of the series).
Experiment [7] can be described thus: decreased DLD-1 cellular survival, CellTiter-Glo luminescent readout, NPC compound collection, primary HTS (AID 1117346;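 active = compounds that lower survival of DLD-1 colon cancer cells in the luminescence readout, no cutoff given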). The note with it: DLD-1 viability, CellTiter-Glo luminescence; at 20 µM (top of the series).
The nature of experiment [8]: modulation of C. elegans fzo-1 (AID 1259413; call rule not given here;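 also: fzo-1 mutant C. elegans worms in liquid wells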). The note with it: C. elegans fzo-1 modulator screen, mean read-out; stronger effect = higher value.
Experiment [9] is described as follows: differential killing of epithelial or mesenchymal cells, primary screen, imaging, PC-3E GFP, TEM4-18 mCherry, co-culture (AID 1345086;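 active = compounds killing one labelled cell type while sparing the other, by normalised counts and ratio limits, not self-fluorescent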;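 as to all read-outs here: cells exposed to compound for 72 h before imaging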;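 as to red/green cell ratio (normalised): normalised mesenchymal count divided by normalised epithelial count so high means epithelial killing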). The note with it: imaging cell counts, at 1 µM; for red/green cell ratio (normalised): actives lie on both sides, counts scaled to control wells, 1 = unselective.
Experiment [10] is described as follows: growth inhibition of DIPG glioma cells, dose response, cell-based, SU-DIPG-XIII, MIPE4.0, CellTiter-Glo, qHTS (AID 1347061; cut-off not given, nearly all actives have AC50 up to about 37 µM;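 also: cells exposed to compound for 48 hours before readout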). The note with it: SU-DIPG-XIII viability, CellTiter-Glo ATP luminescence.
The nature of experiment [11]: growth inhibition of DIPG glioma cells, dose response, cell-based, JHH-DIPG-1, MIPE4.0, CellTiter-Glo, qHTS (AID 1347062; cut-off not given, nearly all actives have AC50 up to about 27 µM;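 as to AC50: cells exposed to compound for two days before readout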). The note with it: JHH-DIPG-1 viability, CellTiter-Glo ATP luminescence.
A short description of experiment [12]: growth inhibition of DIPG glioma cells, dose response, cell-based, SU-DIPG-IV, MIPE4.0, CellTiter-Glo, qHTS (AID 1347063; cut-off not given, nearly all actives have AC50 up to about 30 µM;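 also: compound exposure lasted 48 hours before the viability readout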). The note with it: SU-DIPG-IV viability, CellTiter-Glo ATP luminescence.
A short description of experiment [13]: growth inhibition of DIPG glioma cells, dose response, cell-based, SU-DIPG-XVII, MIPE5.0, CellTiter-Glo, qHTS (AID 1347060; cut-off not given, nearly all actives have AC50 up to about 26 µM;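 as to AC50: cells exposed to compound for 48 hours before viability readout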). The note with it: SU-DIPG-XVII viability, CellTiter-Glo ATP luminescence.
The nature of experiment [14]: growth inhibition of DIPG glioma cells, dose response, cell-based, SU-DIPG-XIII, MIPE5.0, CellTiter-Glo, qHTS (AID 1347064; cut-off not given, nearly all actives have AC50 up to about 23 µM). The note with it: SU-DIPG-XIII viability, CellTiter-Glo ATP luminescence.
Setting [15] is: measured here: epithelial PC-3E GFP cell survival.
Where [16] appears, read: measured here: mesenchymal TEM4-18 mCherry cell survival.

With `CC(C)c1nc(CN(C)C(=O)N[C@H](C(=O)N[C@@H](Cc2ccccc2)C[C@H](O)[C@H](Cc2ccccc2)NC(=O)OCc2cncs2)C(C)C)cs1`, in experiment [1], the insulin secretion stimulation is 0.2% (inactive). Besides, the viability decrease in [2] was 33.5% (inactive). In addition, in experiment [3], the tube area decrease is -13.5% (inactive). For the same compound, the GLP1 secretion stimulation in experiment [4] is -0.8% (inactive). Also, in experiment [5], the inhibition of viability is 67.7% (active). Moreover, the viability decrease (inhibition) in experiment [6] is 4.9% (inactive); in experiment [7] it was 19.4% (inactive). Also, the mean signal in experiment [8] is 246 (inactive). Moreover, the red/green cell ratio (normalised) in experiment [9] was 1.06 (inactive). Moreover, the normalised cell number in experiment [9] (setting [15]) was determined as 1.14; in experiment [9] (setting [16]) it was 1.21. Besides, the result in [10] and in experiment [11] was inactive.

As usually defined, the AC50 is the midpoint of the concentration-response curve, whichever way the signal moves. Turning to `CC(=O)Oc1ccccc1C(=O)Nc1ncc([N+](=O)[O-])s1`, the insulin secretion stimulation in experiment [1] was -1.8% (inactive). Also, the viability decrease in [2] was 106% (active). Besides, the tube area decrease in experiment [3] was 110% (active). Further, the GLP1 secretion stimulation in [4] was 2.9% (inactive). Further, the inhibition of viability in experiment [5] is 107% (active). For the same compound, the viability decrease (inhibition) was 120% (active) in experiment [6] and 95.2% (active) in experiment [7]. In addition, the mean signal in experiment [8] was 256 (inactive). Also, in experiment [9], the red/green cell ratio (normalised) is 0.75 (inactive). Also, the normalised cell number is 1.31 in [9] (setting [15]) and 0.98 in [9] (setting [16]). Further, the results for the concentration at half-maximal activity (AC50) in experiment [10], in [11] and in experiment [12] were 27 µM (active), 38.2 µM (active) and 34 µM (active), respectively.

In the case of `CC[C@@]1(O)C(=O)OCc2c1cc1n(c2=O)Cc2cc3c(CN(C)C)c(O)ccc3nc2-1`, the insulin secretion stimulation in [1] was 0.5% (inactive). Further, the viability decrease in experiment [2] is 61.2% (active). The tube area decrease in experiment [3] is 107% (active). In addition, the GLP1 secretion stimulation in experiment [4] was -4.3% (inactive). In addition, the inhibition of viability in experiment [5] was 52.2% (active). For the same compound, the viability decrease (inhibition) in [6] was 75% (active); in experiment [7] it was 67.8% (active). In addition, in experiment [8], the mean signal was 251 (inactive). In addition, the red/green cell ratio (normalised) in [9] is 1.81 (inactive). The normalised cell number in [9] (setting [15]) amounted to 0.19; in experiment [9] (setting [16]), 0.34. Also, the AC50 in experiment [13] is 0.0525 µM (active); in experiment [11], 8.33 µM (active); in experiment [12], 0.332 µM (active).

Turning to `CCOC(=O)[C@H](CCc1ccccc1)N[C@@H](C)C(=O)N1[C@H](C(=O)O)C[C@@H]2CCC[C@@H]21`, the insulin secretion stimulation in experiment [1] was 1.25% (inactive). Moreover, the viability decrease in experiment [2] was 13.8% (inactive). Besides, in [3], the tube area decrease was -11% (inactive). Besides, in experiment [4], the GLP1 secretion stimulation is 2.1% (inactive). Besides, in [5], the inhibition of viability is 6.1% (inactive). Besides, the viability decrease (inhibition) in [6] is -19% (inactive); in experiment [7], -0.3% (inactive). Besides, the mean signal in experiment [8] is 226 (inactive). In [9], the red/green cell ratio (normalised) was 0.83 (inactive). Moreover, the values for the normalised cell number in [9] (setting [15]) and in experiment [9] (setting [16]) were 1.1 and 0.91, respectively. The AC50 was 8.33 µM (active) in experiment [10], 16.6 µM (active) in experiment [11] and 5.9 µM (active) in experiment [12]. The outcome in experiment [14] was inactive.

`Cc1nc2n(c(=O)c1CCN1CCC(c3noc4cc(F)ccc34)CC1)CCCC2`: in experiment [1], the insulin secretion stimulation is 2.5% (inactive). The viability decrease in [2] is 5.9% (inactive). Moreover, in experiment [3], the tube area decrease was 24.9% (inactive). The GLP1 secretion stimulation in experiment [4] is 2.3% (inactive). Further, the inhibition of viability in [5] was 24.2% (inactive). For the same compound, the figures for the viability decrease (inhibition) in [6] and in experiment [7] were 41.5% (inactive) and 10.7% (inactive), respectively. The mean signal in [8] was 241 (inactive). In addition, the red/green cell ratio (normalised) in experiment [9] was 0.98 (inactive). Also, the normalised cell number in experiment [9] (setting [15]) is 1.02; in experiment [9] (setting [16]), 1. Also, the compound was classed as inactive in experiment [10] and in [12].

For the compound `Cc1[nH]c(=O)c(C#N)cc1-c1ccncc1`, in experiment [1], the insulin secretion stimulation was 0.8% (inactive). In addition, the viability decrease in [2] is -19.7% (inactive). Moreover, the tube area decrease in [3] is 4% (inactive). The GLP1 secretion stimulation in experiment [4] was 0% (inactive). Moreover, in experiment [5], the inhibition of viability was 16.6% (inactive). The viability decrease (inhibition) in [6] was -4.9% (inactive); in experiment [7], -6.1% (inactive). The mean signal in experiment [8] was 234 (inactive). Moreover, the red/green cell ratio (normalised) in experiment [9] was 1.2 (inactive). Besides, the normalised cell number in experiment [9] (setting [15]) came out at 1.05; in [9] (setting [16]), 1.26. In addition, in experiment [13], the outcome was inactive.
